# The list is not random: actives were taken first. Their share in the collection is about 3.3%.
# Luc counter – Kinase-Glo luciferase inhibition (counter-screen) | Q27757 | Kinase-Glo luciferase, ATP luminescence, 8 min | Potency, µM (top dose mostly 38.3 µM), usual class: inhibitors | hit rate 0.28% among 200,000 | AID 1379; also: nearly all actives have a fitted effect of over 60% in size
#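 Inhibition of Kinase-Glo luciferase light generation was assessed at 10 uM ATP in pH 7.2 imidazole buffer, with luminescence measured after eight minutes at ambient temperature.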
# Tau fluor counter – counter-screen for tau fibril formation inhibitors; tau K18 P301L Alexa594 fluorescence, heparin fibrillization; Potency, µM (doses to about 57.7 µM); AID 1463; hit rate 0.93% among 280,000; also: nearly all actives have a fitted effect of over 55% in size
#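 Human tau K18 P301L (15 uM unlabeled, 0.24 uM Alexa 594-labeled) in 100 mM sodium acetate pH 7 with 20 uM heparin, 6 hr at 37 C. ThT 30 uM added, 1 hr ambient; Alexa 594 FP and total fluorescence read at 555/632 nm.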
# Tau fibril ThT – inhibitors of human tau fibril formation, thioflavin T binding; recombinant tau K18 P301L (four-repeat tau fragment), heparin-induced fibrillization, ThT fluorescence; Potency, µM (titrated, usually from 57.4 µM), most hits filed as inhibitors; hit rate 2.1% among 270,000; AID 1460; also: nearly all actives have a fitted effect of over 55% in size
# Target sequence (P10636 561-689 P618L limits assumed): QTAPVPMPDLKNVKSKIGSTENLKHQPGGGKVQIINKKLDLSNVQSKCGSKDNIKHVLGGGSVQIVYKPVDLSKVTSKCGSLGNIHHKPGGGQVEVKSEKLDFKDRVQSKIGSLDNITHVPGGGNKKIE
#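 Recombinant human tau K18 fragment […] carrying P301L, 15 uM unlabeled plus 0.24 uM Alexa 594-labeled, was fibrillized with 20 uM heparin in 100 mM sodium acetate pH 7 for 6 hr at 37 C; 30 uM ThT fluorescence read after 1 hr.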
# Tau fibril FP – tau fibrillization inhibition (FP); P10636; Potency, µM (top dose mostly 57.7 µM), actives largely listed as inhibitors; K18 P301L tau heparin fibrillization, Alexa594 FP, 6 h; hit rate 0.39% among 280,000; also: nearly all actives have a fitted effect of over 55% in size
#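 Compound effects on tau fibrillization are measured by Alexa 594 fluorescence polarization (ex 555, em 632 nm). K18 P301L tau is used at 15 uM with 0.24 uM labeled tracer, and 20 uM heparin induces aggregation over 6 hr at 37 C.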
# NPSR antagonist – antagonists of human neuropeptide S receptor cAMP signaling; CHO-NPSR cells, cAMP TR-FRET, antagonist mode; Potency, µM (top dose mostly 38.3 µM), hits mostly inhibitors; hit rate 1% among 220,000; also: nearly all actives have a fitted effect of over 50% in size
# Target sequence (Q6W5P4 whole entry, looked up): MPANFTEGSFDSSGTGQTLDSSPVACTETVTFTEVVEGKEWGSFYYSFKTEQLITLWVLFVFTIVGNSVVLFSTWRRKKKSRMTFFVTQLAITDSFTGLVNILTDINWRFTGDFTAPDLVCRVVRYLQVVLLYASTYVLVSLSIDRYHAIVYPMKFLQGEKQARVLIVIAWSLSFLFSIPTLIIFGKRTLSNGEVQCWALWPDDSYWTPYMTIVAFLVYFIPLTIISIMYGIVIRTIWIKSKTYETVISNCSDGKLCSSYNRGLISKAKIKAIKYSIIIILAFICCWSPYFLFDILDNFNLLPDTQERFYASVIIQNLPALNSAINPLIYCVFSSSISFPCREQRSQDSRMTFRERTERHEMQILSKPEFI
# Numbers stand for hits; - = inactive; ? = inconclusive; . = not tested or not shown; [ ] = dose if it differs, or a comment. Calls follow the shape of the dose curve; as a rule, active = well fitted curve in the direction sought with a large enough effect; inconclusive = small, poorly fitted or top-dose-only effect, or another doubt; inactive = no such curve, though single readings can be large; an effect the other way counts as inactive or inconclusive.
SMILES,Luc counter,Tau fluor counter,Tau fibril ThT,Tau fibril FP,NPSR antagonist
CN(C)c1ccc(NC(=O)Nc2cccc(Cl)c2)cc1,-,14µM[quencher],13µM,-,-
Nc1[nH]n(-c2ccccc2)c(=O)c1N=Nc1ccc2ncsc2c1,.,5µM[quencher],2.2µM,?,-
COCCCNC(=O)c1oc2c(c1C)-c1nn(Cc3cccc(Cl)c3)cc1CC2,.,?,-,-,.
COc1cccc(/C=N/c2oc(-c3ccccc3)cc2C#N)c1O,-,-,14.1µM,-,-
COc1ccc(/C=C/C(=O)NC(=S)Nc2cc([N+](=O)[O-])ccc2O)cc1OC,-,-,1.58µM,?,-
O=C1/C(=C/c2ccco2)CCC1C1CCCC1 (stereo not drawn),-,-,?,-,-
C[C@H]1Cc2c(COc3ccccc3)nc3c(c2CO1)CN(S(=O)(=O)c1ccc(C#N)cc1)CC3,-[7.66 µM],-[11.6 µM],-[11.5 µM],-[11.6 µM],.
O=C(Nc1ccc(Cl)c(Cl)c1)Nc1ccccc1O,.,12.6µM[quencher],?,-,-
CC(=O)Nc1ccc(S(=O)(=O)Oc2ccc(/C=N/NC(=O)c3ccc(Cl)cc3)cc2)cc1,-,?,?,13µM,?
COc1cc(/C=C2\SC(c3ccc(C)cc3)=NC2=O)ccc1O,-,?,14.1µM,?,-
COc1ccc2c(c1)Cc1sc(NC(C)=O)nc1-2,-,?,32µM,?,-
COc1ccc(NC(=O)c2cc3cccc(OC)c3oc2=Nc2ccc(C(=O)O)cc2)cc1OC,-,?,14µM,?,-
CC1CCC(N2CC(=O)N(C3CCCC3)C(c3ccc(Cl)cc3)C2=O)CC1 (stereo not drawn),.,-,-,-,.
Cc1c(C(=O)c2no[n+]([O-])c2C(=O)c2cnn(C)c2C)cnn1C,-,-,14µM,?,-
Cc1ccc(S(=O)(=O)ON2C(=O)c3ccccc3C2=O)c(C)c1,.,-,18µM,?,-
c1cncc(Nc2nc(-c3cccs3)cs2)c1,-,16µM[quencher],?,-,-
COc1ccc(-c2[nH]c(-c3ccc(F)cc3)nc2SCC(=O)NC2CCCC2)cc1,-,-,-,-,-
Cc1ccc(NNS(=O)(=O)c2ccc(C)cc2)cc1,-,-,20µM,?,-
Cc1cccc(NC(=O)CS(=O)(=O)c2nc(-c3ccccc3)cn2-c2cccc(Cl)c2)c1C,.,-,-,-,.
Cc1cc(Nc2ccccc2)nc(NCc2ccccc2)n1,-,17.8µM[quencher],-,?,-
COC(=O)C1=C(C(=O)OC)[C@@H]2N(C)c3ccccc3[C@@]23C[C@@H](C(=O)OC)N(S(=O)(=O)c2ccc4c(c2)OCCN4C)C3=N1,-[7.66 µM],-[11.6 µM],-[11.5 µM],-[11.6 µM],.
CCC(=O)O[C@]1(C(=O)CCl)[C@@H](C)C[C@H]2[C@@H]3CCC4=CC(=O)C=C[C@]4(C)[C@@]3(F)[C@@H](O)C[C@@]21C,-,?,?,-,2µM
O=C(COc1ccc(F)cc1)Nc1nnc(SCc2cc(=O)n3ccccc3n2)s1,.,-,-,-,.
Cc1cc(NC(=O)CCS(=O)(=O)c2cc(Br)cc3c2N(C(=O)C2CC2)CC3)ccc1Br,.,-,-,-,.
CC(=O)Nc1ccc(C(=O)N/N=C/c2ccc(F)cc2)cc1,-,-,-,-,-
SMILES,Luc counter,Tau fluor counter,Tau fibril ThT,Tau fibril FP,NPSR antagonist
Cc1cc(C(=O)N/N=C/c2cc(Cl)cc([N+](=O)[O-])c2O)c2ccccc2n1,-,?,7.1µM,-,-
N#CC1=C2SCN(c3ccc(F)cc3)CN2C(=O)CC1c1cccc(F)c1 (stereo not drawn),-,?,16µM,?,-
COCc1cc(/C=N\NC(=O)COc2ccccc2)ccc1OC,-,-,-,-,-
COc1cc(/C=C/C(=O)NCCn2c(C)cc3ccccc32)cc(OC)c1OC,-,?,?,?,-
CCCN1C(=O)/C(=C/c2nc3ccccc3c(=O)[nH]2)c2ccccc21,-,-,?,-,-
O=C(/C=C\c1ccc2c(c1)OCO2)NC1CC(=O)N(c2cccc(F)c2)C1 (stereo not drawn),.,-,-,-,.
N=C1CCC(=N)c2c1c(O)c1ccccc1c2O,.,?,13µM,25µM,-[7.67 µM]
C[C@H]1O[C@H](O[C@H]2[C@H](O)[C@@H](O)[C@@H](O[C@H]3[C@H](O)[C@@H](O)C(O)O[C@@H]3CO)O[C@@H]2CO)[C@H](O)[C@@H](O)[C@@H]1N[C@H]1C=C(CO)[C@@H](O)[C@H](O)[C@H]1O (stereo partly drawn),.,-,-,-,-
CCOC(=O)c1ccc(NC(=O)Cn2nc(SC)c(S(=O)(=O)c3ccc(Cl)cc3)c2N)cc1,.,?,-,13µM,.
Cc1ccc(NC(=O)Cn2cc(S(=O)(=O)N3CCCC3)c(S(=O)(=O)N3CCCC3)c2)cc1C,.,-,-,-,.
C/C(=N/NC(=O)CNC(=O)c1ccncc1)c1ccco1,.,-,-,-,-
CC(C)N=C1NN=C(c2ccc(F)cc2)CS1,10µM,-,?,-,-
CC1(C)OC2CC3C4CC(F)C5=CC(=O)CC[C@@]5(C)C4C(O)C[C@@]3(C)[C@]2(C(=O)CO)O1 (stereo partly drawn),-,-,-,-,.
O=C(CSc1nnc(Cc2csc(Nc3cccc(Cl)c3)n2)o1)N1CCc2ccccc21,-,7.08µM[quencher],?,-,-
CCOC(=O)CC1=NN(c2ccccc2)C(=O)C1,-,-,-,-,-
O=C(/C=C/c1cccs1)Nc1ccc([N+](=O)[O-])cc1,-,?,?,-,-
NC(=O)c1c(NC(=O)c2cccs2)sc2c1CCCCCC2,-,-,-,-,-
Cc1cc(S(=O)(=O)Nc2cc3c(cc2NCc2ccccc2)n(C)c(=O)n3C)ccc1F,.,?,?,-,.
COc1cc(/C=N/NC(=O)C2COc3ccccc3O2)cc(OC)c1OC (stereo not drawn),-,-,-,-,-
COc1ccccc1CNC(=O)CN1C(=O)CCc2cc(S(=O)(=O)N3CCCCC3)ccc21,.,-,-,-,.
COc1ccc(C(=O)Nc2nc(-c3cccs3)cs2)cc1,-,?,?,?,-
Clc1ccc(-c2cn3nc4c(nc3n2)CCCC4)cc1,?,-,?,-,-
C(=C\c1ccco1)/C1=NN(c2ccccc2)C(c2ccco2)C1 (stereo not drawn),-,?,?,-,-
COc1ccc(C(=O)Nn2c(SCC(=O)NC3CCCCC3)nc3ccccc3c2=O)cc1,14µM,-,-,-,-
C=CC[n+]1c(/C=C2\C=Cc3cc(C)ccc3N2CC)ccc2ccccc21,-,14µM[fluorescent],3.5µM,-,-
SMILES,Luc counter,Tau fluor counter,Tau fibril ThT,Tau fibril FP,NPSR antagonist
CCN(CC)c1ccc(/C=N/Nc2cccc(C)c2)c(O)c1,-,-,?,-,-
Cc1ccc2nc(-c3ccc(SCC(=O)Nc4ccc5c(c4)OCCO5)nc3)[nH]c2c1,-,?,?,?,-
O=C(COc1ncnc2c1cnn2-c1ccccc1)Nc1ccc(S(=O)(=O)N2CCCCC2)cc1,-,?,-,18µM,-
COc1ccc(Nc2ncnc3onc(C)c23)c(OC)c1,.,-,-,-,.
Cc1ccc(Cn2nnc3c(=O)n(CC(=O)NCc4ccccc4)cnc32)cc1,-,-,-,-,-
Cc1ccc(Nc2nc(-c3cccs3)cs2)nc1,-,22µM[quencher],16µM,-,-
COc1ccc2c(c1)CCc1sc(NC(=O)c3ccco3)nc1-2,-,14µM[quencher],13µM,-,-
CSc1nsc2nc(=O)c(/C=C3\C(C)=Nc4ccccc43)c(N)n12,-,-,?,-,-
